PubChem BioAssay AID1376 (SRMLSC, 2008)
The campaign covered roughly 220,000 compounds. About 530 (0.24%) were called active. Many of the other results were omitted from the sample, so actives are more common in it than they were. Results with a measured potency or affinity are listed apart. Values without a mark were called inactive. No stated cut-off is given here; in the data, active means inhibition above about 13%; inconclusive means no clear call, values can overlap the other calls; inactive means below that.

Target: Bifunctional protein GlmU (Mycobacterium tuberculosis (strain ATCC 25618 / H37Rv)) (UniProt P9WMN3)
Experiment: inhibition of mycobacterial GlmU enzyme – biochemical, glucosamine-1-phosphate acetyltransferase (AID 1376);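 further: 0% = complete reaction with vehicle and 100% = reaction without substrate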
Details: M. tuberculosis GlmU acetyltransferase enzyme assay; active compounds read high;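 tested at 30 µM in the primary screen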

Sequence of Bifunctional protein GlmU (Mycobacterium tuberculosis (strain ATCC 25618 / H37Rv)) (P9WMN3 whole entry, looked up): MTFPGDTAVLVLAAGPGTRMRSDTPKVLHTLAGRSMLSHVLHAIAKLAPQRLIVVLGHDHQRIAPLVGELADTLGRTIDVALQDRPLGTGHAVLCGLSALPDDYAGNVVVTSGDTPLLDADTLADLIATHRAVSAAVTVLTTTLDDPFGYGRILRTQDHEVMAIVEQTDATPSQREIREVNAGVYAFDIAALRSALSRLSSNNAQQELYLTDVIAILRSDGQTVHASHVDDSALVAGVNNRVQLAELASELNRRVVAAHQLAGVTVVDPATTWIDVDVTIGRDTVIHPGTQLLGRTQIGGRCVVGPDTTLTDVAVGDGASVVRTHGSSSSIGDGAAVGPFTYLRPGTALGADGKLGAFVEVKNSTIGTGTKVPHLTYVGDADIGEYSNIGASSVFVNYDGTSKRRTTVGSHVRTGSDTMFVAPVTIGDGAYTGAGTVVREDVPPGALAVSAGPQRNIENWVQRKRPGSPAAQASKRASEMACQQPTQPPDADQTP

Row | SMILES | inhibition
1 | CCn1c(C)nc2cc(C(=O)N/N=C/c3cccc(OC)c3O)ccc21 | 1.22%
2 | Cc1c(C(=O)OCCOc2ccccc2)[nH]c2c1C(=O)CCC2 | 2.56%
3 | Cn1c(SCC(=O)c2ccc3c(c2)NC(=O)CO3)nc2ccccc21 | -5.28%
4 | CCNC1=C(Cl)C(=O)c2ccccc2C1=O | -3.8%
5 | Oc1ccccc1/C=N/NC1=NCCCCC1 | -2.12%
6 | CC(C)Oc1ccc(C2NC(=O)NC2=O)cc1 (stereo unspecified) | 14.6% (active)
7 | COc1cccc(CN2CCN(S(=O)(=O)c3ccc(Br)cc3)CC2)c1 | -0.5%
8 | N#C/C(=C\c1ccc([N+](=O)[O-])cc1)c1ccccn1 | 3.91%
9 | CCSc1nc2c(c(=O)[nH]c(=O)n2C)n1CC(O)COc1ccccc1 (stereo unspecified) | -3.27%
10 | O=C(Nc1ccc(SC(F)F)cc1)c1ccc(F)cc1 | 2.04%
11 | CCOC(=O)C1=C(C)N=C2SC(C)C(=O)N2C1c1ccc(OCC)c(OCC)c1 (stereo unspecified) | 14.7% (active)
12 | CC(Cc1ccsc1)NC(=O)CCc1nnc(COc2ccccc2)o1 (stereo unspecified) | -0.64%
13 | CCOC(=O)C1(C)C=C(Nc2ccc(O)cc2)C(=O)N1c1ccc(O)cc1 (stereo unspecified) | 9.21%
14 | Cc1ccc(SC(C)c2nc(-c3ccccc3)no2)cc1 (stereo unspecified) | 14.3% (active)
15 | O=C(O)c1cc(-c2ccc(/C=C3\NC(=O)N(c4ccccc4)C3=O)o2)ccc1Cl | 13.6% (active)
16 | COC(=O)c1c(C)n(-c2ccc(C)cc2)c2ccc(O)cc12 | -3.11%
17 | Cc1cc(/C=N/NC(=O)c2cccc([N+](=O)[O-])c2)c(C)n1-c1ccccc1 | -3.02%
18 | CCN(CC)c1ccc(C(=O)O)cc1 | -1.49%
19 | COC(=O)CN(c1nc(C)c(Cl)c(OC)n1)S(=O)(=O)c1ccc(C)cc1 | 25.4% (active)
20 | Cc1ccc(NC(=O)CN2C(=O)S/C(=C\c3ccc(-c4cccc(C(=O)O)c4C)o3)C2=O)cc1C | 15.4% (active)
21 | CNC(=O)COC(=O)c1cc2c(s1)CCCC2 | -3.54%
22 | O=S1(=O)CCN(Cc2cccc(Cl)c2)CC1 | -7.45%
23 | C=CCOc1c(CNc2cccc(C(=O)O)c2)cccc1OC | -2.58%

Row | SMILES | inhibition
24 | NC(=O)CSc1nc(-c2ccccc2)nc2c1CCCC2 | -3.87%
25 | CCCCNC(=O)c1ccc(S(=O)(=O)c2ccc(Cl)cc2)c(NC(C)=O)c1 | 14% (active)
26 | Cc1cc(C(=O)CN2C(=O)C(=O)N(C3CCCC3)C2=O)c(C)n1-c1ccc(F)cc1 | 7.31%
27 | O=c1[nH]c(/C=C/c2cccnc2)c([N+](=O)[O-])c(=O)[nH]1 | -1.57%
28 | Cc1ccc(N2C(=O)c3ccccc3C2C(=O)c2ccc(O)cc2O)cc1 (stereo unspecified) | 13.2% (active)
29 | Cc1ccc(-n2c(SCC(=O)NC3CCS(=O)(=O)C3)nc3ccccc3c2=O)cc1 (stereo unspecified) | -6.07%
30 | COc1ccc(C(=O)N/C(=C\c2cccc3ccccc23)C(=O)N2CCN(C)CC2)cc1OC | 0.44%
31 | COc1ccc(OCc2nnc(SCC(=O)NNC(=O)c3ccc(C)cc3)n2C)cc1 | 0.34%
32 | CC(C)COc1ccc(C2NC(=O)NC2=O)cc1 (stereo unspecified) | -0.34%
33 | Cc1ccc(C(=O)NC(=S)NNC(=O)CC#N)cc1 | -2.12%
34 | COc1ccc(C2CC(c3ccc(F)cc3)Nc3nc(N)nn32)cc1 (stereo unspecified) | 20% (active)
35 | O=C(NCc1cccs1)c1cc2c(s1)CCCC2 | 0.13%
36 | O=C(O)C(c1ccccc1)C(c1ccccc1)c1ccccc1 (stereo unspecified) | 2.54%
37 | COc1ccc(/C=N/c2c(-c3ccc(OC)cc3)nc3n2CCS3)cc1 | -0.71%
38 | Cc1cccc(NC(=S)NCc2cccn2C)c1 | 4.86%
39 | COc1ccc(-n2c(C)cc(/C=C/c3nc(O)c([N+](=O)[O-])c(=O)[nH]3)c2C)cc1 | 10%
40 | COc1cc(N=c2ssnc2Cl)cc(OC)c1 | 12.8%
41 | O=C(O)CCSc1nc2ccccc2s1 | 13.3% (active)
42 | O=C(CSc1ncn[nH]1)NCCOc1ccccc1 | -0.55%
43 | COCCCNc1ncnc2nc[nH]c12 | -2.31%
44 | O=C(CCN1CCCC1)c1cccs1 | -0.97%
45 | O=C(Nc1ccc(Cl)cc1)c1ccc2nsnc2c1 | 4.02%
46 | O=C1NC(=O)N(Cc2ccc(F)cc2)C(=O)/C1=C\c1ccc([N+](=O)[O-])s1 | 6.15%
